# The sample as a whole holds a higher share of hits than the screen did.
# TTR transcr act: increases transthyretin transcription; 92,000 tested, 1.3% active; SH-SY5Y TTR promoter Gaussia luciferase, luminescence; 100% = recombinant luciferase protein wells; activation, % at 16.7 µM;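 active = activation above the mean of all tested compounds plus 3 SD, cut at about 9.5% in these data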;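 note: cells exposed to compounds for one day before reading; 0% = median of all test compound wells on the plate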
# TTR inh HuH7: counter-screen for TTR activators: TTR transcription inhibitors in HuH7 cells | shares compounds with TTR transcr act | HuH7 TTR promoter-Gaussia luciferase reporter, luminescence | inhibition, % at 16.7 µM | 1,100 tested, 4% active;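 active = average inhibition above the solvent-only control wells' mean plus 3 SD, cut at about 15% in these data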;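 note: 0% = cells with DMSO only and 100% = cells with inhibitor control FD; inhibitors lower well luminescence so higher value means more inhibition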
# TTR up confirm: human TTR transcription activation, confirmation. activation, % at 16.7 µM. 1,100 tested, under 10 active. SHSY5Y TTR promoter Gaussia luciferase, luminescence; 100% = purified Lucia enzyme wells, no cells. AID 1117280. shares compounds with TTR transcr act;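 active = mean activation above a set limit taken from the earlier primary screen, cut at about 11% in these data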;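 note: 0% = DMSO-treated cells and 100% = recombinant Lucia luciferase without cells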
# An asterisk follows results filed as active.
SMILES,TTR transcr act,others
CC1(c2nnnn2Cc2ccccc2)CCC(=O)N1CCc1c[nH]c2ccccc12 (centres undefined),-0.6,
Nc1c(C(=O)Nc2ccccc2F)sc2nc(-c3ccco3)ccc12,-2.0,
Nc1nc(SCCO)[nH]c(=O)c1NC(=O)c1ccccc1F,20.0*,TTR inh HuH7=-12.3;TTR up confirm=0.0
Cc1nnc(SCCn2c(N3CCCCC3)nc3c2c(=O)[nH]c(=O)n3C)s1,0.6,
CCc1c(C)n([O-])c2c([n+]1=O)CCC2,11.8*,TTR inh HuH7=-16.8;TTR up confirm=-0.2
CCC[C@H]1[C@@H](OC(=O)NCc2ccco2)CC[C@@]23CCCN2C(=O)CCC[C@@H]13,0.6,
Cc1cc(=O)[nH]c(SCC(=O)Nc2ccc(S(=O)(=O)N3CCCCC3)cc2)n1,12.9*,TTR inh HuH7=-1.7;TTR up confirm=0.1
O=C(NNS(=O)(=O)c1ccc(F)cc1)c1cc(Cl)ccc1O,0.2,
CCCCNC(=O)C[C@H]1C[C@@]2(C(=O)OC)C(=C[C@H](C(C)C)O[C@@H]2C2CC2)N(Cc2ccc(Cl)cc2Cl)C1=O,0.4,
O=C(COC(=O)/C=C/c1ccc(Br)o1)NCCCN1CCCC1=O,2.5,
Fc1ccc(NC2CCC23CCC(c2ccccc2)CC3)cc1C(F)(F)F (centres undefined),0.1,
COC(=O)C1=C(C(=O)OC)[C@@]2([C@@H](Cc3ccc(C)cc3)Nc3ccccc3)C=C[C@@H]1O2,-6.7,
O=C1c2ccccc2C(=O)N1CCc1nc(-c2ccccn2)no1,0.1,
Cc1cc(=O)n(C(C)Cc2ccccc2)n1C(C)Cc1ccccc1 (centres undefined),16.7*,TTR inh HuH7=-7.7;TTR up confirm=-0.4
COc1ccccc1NCc1nc2ccccc2n1C,0.7,
COc1ccc(S(=O)(=O)NCC(=O)N(CC(=O)NCc2ccco2)Cc2ccccc2)cc1,0.2,
O=C(CC1(CC2=NS(=O)(=O)c3ccccc3N2)CCCC1)NCCc1ccccc1,-0.6,
CCC[C@H]1[C@@H](NCC2CCCCC2)CC[C@@]23CCCN2C(=O)CCC[C@@H]13,1.9,
Cc1ccc(Cc2c(-c3ccccc3)nc3cc(C)c(Br)c(C)n23)cc1,11.7*,TTR inh HuH7=-9.8;TTR up confirm=-0.5
COc1ccc(Cn2cc(COC(=O)NCC(C)C)nn2)cc1,-1.4,
CC(C)NC(=O)CSc1nc(N)c(NC(=O)c2ccccc2F)c(=O)[nH]1,1.2,
CS(=O)(=O)N(CC(=O)Nc1ccc(S(=O)(=O)N2CCCC2)cc1)c1cccc(F)c1,1.2,
Nc1[nH]c(C(=O)c2ccccc2)c(-c2ccc3ccccc3c2)c1C(=O)NCCc1ccc(Cl)cc1,3.9,
COc1ccc(CNC(=O)/C=C/c2ccco2)cc1OC,12.6*,TTR inh HuH7=-6.8;TTR up confirm=0.4
CCN(CC)C(=O)C1=C(C)N(CCC2=CCCCC2)C(=O)C(CC(=O)NCCCCc2ccccc2)C1 (centres undefined),-1.9,
SMILES,TTR transcr act,others
O=C(c1ccccc1)c1ccc(C(=O)N2CCOCC2)cc1,7.2,
COc1ccc(C(=O)NCc2nnc(SCC(=O)NCCc3ccccc3)o2)cc1,1.4,
CC1(Cc2cccc(C(N)=O)c2)C(=O)Nc2c(Cl)cccc21 (centres undefined),0.2,
O=S1(=O)c2ccc(Br)cc2OC[C@@H](c2ccccc2)N1Cc1cn(CCC2OCCCO2)nn1,-0.5,
CCOC(=O)c1c(C)oc2ccc(O)c(CN3CCCCC3)c12,23.4*,TTR inh HuH7=-6.7;TTR up confirm=0.3
Cc1ccc(S(=O)(=O)n2cccc2C)cc1,3.8,
COc1ccc(Oc2ccc(N/C=C3\CCCC3=O)cc2)cc1,0.3,
COc1cc2c(cc1NC(=O)Nc1cccc(C)c1)oc1ccccc12,0.5,
CC(=O)N(C)c1ccc(N=Nc2c(C)[nH]n(C(N)=S)c2=O)cc1,-0.8,
Cn1c(NC2=NC3(CCCC3)C3=C(CCCC3=O)N2)nc2ccccc21,5.0,
CCN(CC)c1ccc(/C=N/NC(=O)c2ccc([N+](=O)[O-])cc2)cc1,0.0,
CCC(C(=O)NC1CCCC1)n1c(-c2ccccn2)nc2ccccc21 (centres undefined),-1.6,
CCC(CC)n1c(C)cc(=O)n1C(CC)CC,-0.3,
CCOc1ccc(CCNC(=O)C2CCCCC2)cc1OCC,-0.7,
COc1cccc(-c2cc(C(F)(F)F)n3nc(C(=O)N4CCCCC4c4cccnc4)cc3n2)c1 (centres undefined),-3.6,
